# Assay outcomes deposited in PubChem by several laboratories.
# phage Ecoli inh – E. coli growth loss with phage present; hit rate 0.26% among 360,000; inhibition, % at 11.9 µM; growth absorbance; in the data active means inhibition above about 11%
# Tat export inh – E. coli Tat transport inhibition | E. coli MC4100 TorA-mCherry Tat export, fluorescence | inhibition, % at 10 µM | hit rate 0.036% among 340,000 | AID 488895;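 active means mean replicate inhibition at least 50% and at least half of replicates individually reaching 50%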;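 further: exported cargo escapes ClpAP degradation while cytoplasmic cargo is degraded and loses fluorescence; 0% = median of neutral control wells and 100% = median of NaSCN control wells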
# E coli growth-1 – bacterial growth inhibition, counter-screen for AddAB inhibitors; E. coli V3065 growth, OD600 absorbance, 18 h; inhibition, % at 11.9 µM; hit rate 0.27% among 330,000;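 active means inhibition above the campaign's mean inhibition across all tested compounds plus 3 SD, cut at about 9.9% in these data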;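 further: uninfected addAB+ strain grown without phage in ampicillin broth; 0% = DMSO wells and 100% = ciprofloxacin 0.95 µg/ml wells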
# AddAB inh – less growth of phage-infected E. coli with AddAB; inhibition, % at 11.9 µM; AID 435030; E. coli expressing H. pylori AddAB, absorbance growth; hit rate 0.29% among 330,000; in the data active means inhibition above about 12%;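 further: 0% = vehicle wells of infected cells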
# E coli growth-2 – inhibitors of Escherichia coli growth | OD600, 23 h; stronger effect = lower value | OD600 absorbance (concentration not given with the values) | hit rate 0.21% among 330,000;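 active means OD600 absorbance below the run mean of sample wells minus 3.6 SD, in any replicate, cut at about 0.56 in these data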
# AddAB conf – growth loss of T4-infected E. coli expressing H. pylori AddAB, confirmed | inhibition, % at 11.9 µM | shares compounds with AddAB inh | E. coli V3065 expressing H. pylori AddAB, T4 phage, OD; T4 phage with gene 2 nonsense mutations | hit rate 64% among 880;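 active means mean inhibition above a set limit taken from the earlier primary screen, cut at about 13% in these data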;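 further: higher means less bacterial growth since AddAB block lets phage replicate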
# RecBCD counter – AddAB counter-screen: growth loss of RecBCD+ E. coli infected with mutant T4 phage. AID 488955. shares compounds with AddAB inh. E. coli V66 + mutant T4 phage, OD growth. hit rate 73% among 880. inhibition, % at 11.9 µM;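 active means mean inhibition above the mean of solvent-only control wells plus 3 SD, cut at about 4% in these data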;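 further: optical density read after an 18 h incubation at 37 °C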
# bact viab count – counter-screen for AddAB inhibitors: inhibitors of bacterial viability | absorbance (AddAB counterscreen) | inhibition, % at 11.9 µM | shares compounds with AddAB inh | hit rate 35% among 880; in the data active means inhibition above about 25%
# RecBCD conf – growth loss of phage-infected V66 E. coli, RecBCD confirmation screen. shares compounds with phage Ecoli inh. E. coli V66 + T4 2- phage, growth OD. inhibition, % at 11.9 µM. hit rate 45% among 890. AID 651982;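 active means mean inhibition over triplicates exceeding the hit threshold derived in the original primary screen, cut at about 11% in these data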
# Ecoli viability – counter-screen for RecBCD inhibitors: inhibitors of bacterial viability; shares compounds with phage Ecoli inh; E. coli viability, absorbance (OD) growth; inhibition, % at 11.9 µM; hit rate 29% among 890; in the data active means inhibition above about 20%;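 further: E. coli strain V66 grown with compound alone and no phage infection; 0% = bacteria with DMSO vehicle only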
# AddAB phage OD – growth loss of phage-infected AddAB E. coli, RecBCD counter-screen; hit rate 45% among 890; shares compounds with phage Ecoli inh; inhibition, % at 11.9 µM; E. coli expressing H. pylori AddAB + T4 phage, OD growth; gene 2 mutant T4, recBCD-deleted host;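 active means mean inhibition above the solvent-only control wells' mean plus 3 SD, cut at about 22% in these data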;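 further: higher means less bacterial growth from phage killing when AddAB is blocked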
# * = called active by the depositor; x = no result given. Most compounds without a hit are left out; they make up all but 0.51% or so of the library.
SMILES,phage Ecoli inh,Tat export inh,E coli growth-1,AddAB inh,E coli growth-2,AddAB conf,RecBCD counter,bact viab count,RecBCD conf,Ecoli viability,AddAB phage OD
COc1c(N2CCN(C(=S)NCc3ccccc3)C(C)C2)c(F)cc2c(=O)c(C(=O)O)cn(C3CC3)c12 (stereo not given),97*,33,104*,102*,0.079*,101*,99*,101*,103*,104*,105*
CC(=O)NC(c1ccc(C)cc1)c1cc([N+](=O)[O-])c2cccnc2c1O (stereo not given),1,-9,1,1,0.68,x,x,x,x,x,x
NC(=O)N/N=C/c1ccc([N+](=O)[O-])o1,63*,-2,101*,101*,x,98*,40*,98*,34*,57*,103*
CN(C)c1ccc(O)c2c1CC1CC3C(N(C)C)C(=O)C(C(N)=O)=C(O)[C@@]3(O)C(=O)C1=C2O (stereo not given in full),99*,150*,101*,99*,0.069*,98*,99*,100*,103*,105*,104*
CC(O)COc1ccc(C(=NO)c2ccccc2)cc1 (stereo not given),x,x,x,x,0.64,x,x,x,x,x,x
CCOCCCNc1ncnc2c1[nH]c1ccccc12,2,-1,2,3,0.69,x,x,x,x,x,x
C[C@H]1c2cccc(O)c2C(O)=C2C(=O)C3(O)C(O)=C(C(N)=O)C(=O)[C@@H](N(C)C)[C@@H]3[C@@H](O)[C@@H]21 (stereo not given in full),101*,152*,97*,96*,x,101*,100*,101*,103*,104*,104*
CCN(CC)N=Nc1[nH]nc2nc(C)cc(C)c12,14*,25,87*,35*,0.56*,93*,9.3*,51*,10,10,76*
CCn1cc(C(=O)O)c(=O)c2cc(F)c(N3CCN(C(=S)NC(=O)c4ccc(Br)cc4)CC3)cc21,99*,44,98*,99*,x,99*,99*,100*,102*,102*,103*
CCCCC(=O)NC(c1ccccc1OC)c1ccc2cccnc2c1O (stereo not given),34*,23,33*,32*,0.62,30*,28*,27*,21*,25*,32*
CN1CCN(C(c2ccccc2)c2ccccc2)CC1,4,-10,-2,0,0.68,x,x,x,x,x,x
CCOC(=O)N1CCC(N2C(=O)c3ccccc3C2Nc2cc(C)cc(C)c2)CC1 (stereo not given),1,2,0,4,0.71,x,x,x,x,x,x
CCN(CC)C(=O)c1[nH]cnc1C(=O)NC(C)C(=O)OC(C)(C)C (stereo not given),x,x,x,x,0.69,x,x,x,x,x,x
COc1ccc(NC(=O)CC2C(=O)N(c3cccc(C)c3)C(=O)N2C2CCCCC2)cc1 (stereo not given),2,-4,0,0,0.74,x,x,x,x,x,x
Cc1cc(=O)[nH]c(N/N=C/c2ccccn2)n1,19*,-10,13*,18*,x,10,20*,9,7,16,13
C=CCNC(=S)N1CCC(C(=O)c2ccc(OC)cc2)CC1,2,6,-1,3,0.7,x,x,x,x,x,x
CCn1ccc(=O)c2cc3c(cc21)OCO3,0,14,2,3,0.68,x,x,x,x,x,x
Cc1cc(C)c(C=C2C(=O)Nc3ccccc32)[nH]1,x,x,x,x,0.73,x,x,x,x,x,x
O=C1CN(/N=C/c2ccc([N+](=O)[O-])o2)C(=O)N1,77*,x,99*,99*,x,100*,40*,101*,49*,72*,100*
COc1ccc(C(NC(C)=O)c2cc(Cl)c3cccnc3c2O)cc1OC (stereo not given),8,-2,9,10,x,x,x,x,x,x,x
COc1ccc(NC(=O)c2cccc(Cn3cc(Br)c([N+](=O)[O-])n3)c2)c(C)c1,2,-18,-2,2,0.64,x,x,x,x,x,x
C(=N\Nc1nc2ccccc2s1)/c1ccccn1,21*,x,16*,15*,x,19*,14*,13,11,12,21
